High-throughput results from PubChem.
MCL1-BIM inh: inhibitors of MCL1 binding to BIM-BH3, primary screen, biochemical, fluorescence polarization | AID 2057, 2009 | inhibition, % at 10.9 µM | actives 0.68% (n = 320,000) | Induced myeloid leukemia cell differentiation protein Mcl-1 (Homo sapiens), Q07820 | GST-MCL1 / FITC-Bim-BH3 fluorescence polarization;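 active = inhibition above the mean inhibition of all tested compounds plus 3 SD, set per campaign, cut at about 40% in these data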;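 also: 0% = DMSO wells and 100% = unlabeled Bim-BH3 peptide control; higher means more loss of mP so more displacement of Bim peptide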
EBV gp42 block: Epstein-Barr virus gp42 inhibitors, primary screen, biochemical, uHTS, fluorescence polarization. Glycoprotein 42 (Epstein-Barr virus (strain AG876)), Q1HVG2. Fluorescence polarization binding assay, mP read-out. inhibition, % (tested at 21.74 µM). actives 0.42% (n = 220,000). AID 1085, 2008; in the data active = inhibition above about 50%
MEX-5 binding: MEX-5 zinc finger RNA-binding disruptors – biochemical, C. elegans, fluorescence polarization, MLPCN library, primary screen. MEX-5/FITC-TCR2 RNA binding; stronger effect = lower value. actives 0.38% (n = 300,000). activity score (negative = inhibition of binding), % at 10 µM;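 active = inhibition past about -25% in most replicates, and total fluorescence under double the plate's negative control median, limit read from the data; inconclusive = replicates evenly split on the limit, or fluorescence at least double controls; inactive = too little inhibition in most replicates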;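 also: 0% = DMSO and -100% = 5 µM competing unlabeled TCR2 RNA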
GLD-1 TGE inh: GLD-1/TGE RNA complex disruptors, primary screen, biochemical, fluorescence polarization. Female germline-specific tumor suppressor gld-1 (Caenorhabditis elegans), Q17339. purified GLD-1 + fluorescein TGE RNA. inhibition, % at 5.96 µM. actives 0.44% (n = 320,000). AID 2280, 2010;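 active = percent inhibition above a per-plate cutoff, the plate mean of test compounds plus 3 SD, cut at about 30% in these data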;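 also: 0% = DMSO wells with GLD-1 and probe and 100% = wells lacking GLD-1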
BCLXL inh: inhibitors of human Bcl-xL, primary screen, biochemical, fluorescence polarization, HTS | GST-Bcl-xL / FITC-Bim BH3 peptide fluorescence polarization | inhibition, % at 10.9 µM | Bcl-2-like protein 1 (Homo sapiens), Q07817 | AID 2129, 2009 | actives 0.7% (n = 320,000);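 active = inhibition above the mean of all tested compounds plus 3 SD, cutoff set per campaign, cut at about 30% in these data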;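 also: 0% = DMSO wells and 100% = unlabeled Bim-BH3 peptide competitor; inhibitors lower millipolarization by displacing the labeled peptide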
E coli Lon inh: inhibitors of E. coli Lon protease, primary screen, biochemical, fluorescence polarization | actives 0.42% (n = 360,000) | inhibition, % at 7.94 µM | P0A9M0 | purified E. coli Lon protease; in the data active = inhibition above about 13%, passing the limit was not always enough;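 also: 0% = enzyme with probe and DMSO and 100% = no enzyme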
Target sequence (P0A9M0 whole entry, looked up): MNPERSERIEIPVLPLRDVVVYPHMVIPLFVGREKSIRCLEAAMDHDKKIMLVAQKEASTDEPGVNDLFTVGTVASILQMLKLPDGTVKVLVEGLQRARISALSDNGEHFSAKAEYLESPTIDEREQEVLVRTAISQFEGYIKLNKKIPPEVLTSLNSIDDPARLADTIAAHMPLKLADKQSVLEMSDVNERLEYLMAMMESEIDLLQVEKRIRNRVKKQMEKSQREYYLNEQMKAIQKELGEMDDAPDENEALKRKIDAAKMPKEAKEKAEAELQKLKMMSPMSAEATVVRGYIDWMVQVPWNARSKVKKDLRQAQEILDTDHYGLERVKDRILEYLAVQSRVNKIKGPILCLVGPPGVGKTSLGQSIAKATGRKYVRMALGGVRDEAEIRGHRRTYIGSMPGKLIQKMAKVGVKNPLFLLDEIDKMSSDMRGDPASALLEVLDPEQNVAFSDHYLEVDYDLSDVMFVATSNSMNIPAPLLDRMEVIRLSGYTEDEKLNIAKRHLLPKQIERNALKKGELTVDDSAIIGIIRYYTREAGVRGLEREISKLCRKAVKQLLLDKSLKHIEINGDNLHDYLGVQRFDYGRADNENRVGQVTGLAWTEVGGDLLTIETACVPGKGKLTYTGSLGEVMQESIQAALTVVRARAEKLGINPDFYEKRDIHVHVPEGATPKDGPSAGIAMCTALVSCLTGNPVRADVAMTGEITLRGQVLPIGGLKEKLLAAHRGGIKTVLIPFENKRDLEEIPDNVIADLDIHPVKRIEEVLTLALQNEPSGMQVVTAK
BCLXL inh confirm: Bcl-xL inhibitors blocking Bim BH3 binding, confirmation, counter-screen for MCL1 inhibitor project, biochemical, fluorescence polarization. shares compounds with MCL1-BIM inh. GST-Bcl-xL / FITC-Bim BH3 peptide FP binding. inhibition, % at 10.9 µM. actives 54% (n = 1,700);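 active = inhibition above a cutoff equal to the mean inhibition of all tested compounds plus 3 SD, cut at about 30% in these data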;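 also: 0% = DMSO wells and 100% = unlabeled Bim BH3 control peptide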
MCL1 BIM confirm: inhibitors of MCL1 binding to BIM-BH3, confirmation, biochemical, fluorescence polarization, triplicate | shares compounds with MCL1-BIM inh | GST-MCL1 / FITC-Bim-BH3 fluorescence polarization | inhibition, % at 10.9 µM | actives 61% (n = 1,700);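 active = inhibition above the average of all tested compounds plus 3 SD, cut at about 40% in these data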;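 also: 0% = DMSO wells and 100% = unlabeled Bim-BH3 control peptide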
Active calls of the source: *; ? = inconclusive; nt = not tested or not shown; ! = a repeat was not active. Sampled rows, rich in hits. Any-hit rate of the full collection: about 1.5%.

SMILES	MCL1-BIM inh	EBV gp42 block	MEX-5 binding	GLD-1 TGE inh	BCLXL inh	E coli Lon inh	others
COc1cccc(C2(O)CCN(CC(=O)Nc3nc(C)cs3)CC2)c1	8	-5	-51*	-7	9	-2
O=c1[nH]c(=O)n(CC2CCCO2)c(O)c1/C=C1\C=Nc2ccccc21 (centres undefined)	-23	-21	-36*!	-18	-14	-70
Cc1ccc(N2C(=O)NC(=O)/C(=C\c3cn(CC(=O)O)c4ccccc34)C2=O)cc1	-12	nt	?	-18	4	-42
Cc1cc(C=C2C(=O)NC(=S)NC2=O)c(C)n1-c1ccc2c(c1)OCO2	-10	61*	-12	-12	0	-20
O=C1NC(=O)N(Cc2ccccc2)C(=O)/C1=C\c1ccco1	-2	-2	-30*	-31	-13	-96
O=[N+]([O-])c1ccc(N2CCOCC2)c2cccnc12	3	-11	2	2	8	-2
NS(=O)(=O)c1ccc(-c2ccc(C=C3C(=O)NC(=S)NC3=O)o2)cc1	-26	nt	-49*	-5	-16	nt
N#CC12CC(=O)N1Cc1cnnn1-c1ccccc12 (centres undefined)	nt	nt	nt	nt	nt	-8
O=C1NC(=O)C2=Cc3ccc(O)cc3OC2(O)N1 (centres undefined)	nt	90*	nt	nt	nt	nt
CCC(=NCCC(c1ccccc1)c1ccccc1)c1c(O)[nH]c(=O)[nH]c1=O	-4	-4	0	0	-1	-2
CN(C)C(=O)Oc1ccc2nnc3ccnn3c2c1	29	nt	-3	12	31*	-13
c1cc2c(cc1[C@H]1OCC3C1CO[C@@H]3c1ccc3c(c1)OCO3)OCO2 (some centres undefined)	nt	nt	nt	-6	nt	-4
COP(=O)(/C=C(\Cl)c1ccccc1)/C=C(\Cl)c1ccccc1	7	nt	0	5	6	5
c1ccc(-c2[nH]c(-c3ccccc3)[n+](CC3CO3)c2-c2ccccc2)cc1 (centres undefined)	10	57*	3	1	8	-9
Cc1cc(C=C2C(=O)NC(=O)NC2=O)c(C)n1-c1ccc2c(c1)OCO2	-8	1	-7	-4	3	1
Cc1ccc(OCC(=O)N2CCCC(N3CCN(c4ccc(F)cc4)CC3)C2)cc1 (centres undefined)	6	nt	-1	-1	9	-8
CCN(CC)C(=O)c1ccc2c(c1)C1C=CCC1C(C(=O)O)N2 (centres undefined)	nt	nt	-56*	nt	nt	11
O=C1NCN(c2ccccc2)C12CCN(C(c1ccnc3ccccc13)c1nnnn1Cc1ccccc1)CC2 (centres undefined)	nt	nt	nt	nt	nt	-9
CCCC(=O)NC(Oc1ccc(C(C)=O)cc1)C(Cl)(Cl)Cl (centres undefined)	-1	63*	2	0	2	0
CN1CCN(c2ncnc3c2cnn3C)CC1	30	-12	nt	11	39*	2
NS(=O)(=O)c1ccc(-c2ccc(C=C3C(=O)NC(=O)NC3=O)o2)cc1	-5	nt	-2	-3	5	-14
COc1ccccc1-n1c(O)c(/C=N/N2CCCCC2)c(=O)n(-c2ccccc2OC)c1=S	0	3	1	1	6	9
CCOP(=O)(OCC)C(O)c1ccc(OC)c(OC)c1 (centres undefined)	49*	5	1	22	34*	-2
COc1ccc(/C=C/C(=O)c2c(O)n(CCC3=CCCCC3)c(=O)[nH]c2=O)cc1OC	-2	-83	-47*	-2	-2	-13
CN(C)c1ccc(N=Cc2c(O)n(CCC3=CCCCC3)c(=O)[nH]c2=O)cc1	7	-85	-63*	-2	7	-12
SMILES	MCL1-BIM inh	EBV gp42 block	MEX-5 binding	GLD-1 TGE inh	BCLXL inh	E coli Lon inh	others
Cn1c(O)c(C(=Nc2ccccc2)SCc2ccc(Cl)cc2)c(=O)n(C)c1=O	6	-16	-1	5	8	5
CN(C)[C@@H]1C(=O)C(C(N)=O)=C(O)[C@@]2(O)C(=O)C3=C(O)c4c(O)cccc4[C@@](C)(O)[C@H]3C[C@@H]12	90*	nt	-59*	14	43*	nt
O=c1[nH]c(=O)n(-c2ccc(F)cc2)c(O)c1/C=C1\C=Nc2ccccc21	-11	nt	-37*	-19	18	-119
CC(C)(C)OC(=O)c1c(N)n(Cc2ccco2)c2nc3ccccc3nc12	41*	-10	-8	48*	53*	-14
COC(=O)Cn1cc(/C=C2\C(=O)NC(=O)N(c3ccccc3)C2=O)c2ccccc21	135*	nt	-43*	-7	4	-30	BCLXL inh confirm=73*;MCL1 BIM confirm=94*
O=c1[nH]c(=O)n(-c2ccccc2F)c(O)c1/C=C1\C=Nc2ccccc21	-47	nt	5	-25	-23	-130
COC(=O)C1=C(c2ccc(F)cc2OCc2ccccc2)C[C@@H]2CC[C@H]1N2C(=O)N1CCC(O)CC1	6	nt	nt	0	0	-15
CN1C(=O)C(=Cc2sc(=O)n(-c3ccccc3)c2N2CCCCC2)C(=O)N(C)C1=O	nt	-202	-46*	nt	nt	-179
Cc1cc(C)cc(-n2c(O)c(C=Nc3ccc(N4CCOCC4)cc3)c(=O)[nH]c2=S)c1	-27	58*	-52*	-6	-17	-27
CCOC(=O)c1c(/N=C/C2C(=O)NC(=S)NC2=O)sc2c1CCC2	-85	-96	-31*	-192	-92	-282
O=c1[nH]c(=O)n(Cc2ccccc2)c(O)c1/C=C1\C=Nc2ccccc21	-47	90*	?	-39	-27	-98
CC(=O)Nc1ccc(S(=O)(=O)N2Cc3cnnn3-c3ccccc3C2C#N)cc1 (centres undefined)	nt	nt	nt	nt	nt	-4
C#CC[N+]1(C)[C@@H]2CC(OC(=O)C(CO)c3ccccc3)C[C@H]1C(O)C2 (some centres undefined)	3	nt	2	3	6	0
N#C/C(=C\c1ccc(O)cc1)C(=O)O	nt	nt	nt	nt	nt	-6
O=c1[nH]cnc2nc(-c3ccc(N(CCCl)CCCl)cc3)[nH]c12	nt	nt	nt	nt	nt	-5
